Source: PubChem BioAssay (NCI)
Compounds without any hit were thinned out: in the full panel of roughly 83,000, 20% have a hit.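 How to read the values: 0–100, growth inhibition (40 = 60% inhibited); 0, no net growth; -100 to 0, cell death (-40 = 40% of starting cells died; -100 = all dead).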 Unmarked numbers belong to inactive results. Rule for the calls: active = growth percent below 10; inactive = the rest.

Each compound was assayed on HL-60(TB) leukemia (assay: NCI-60 one-dose screen, 48 h (100 = growth as untreated, 0 = no growth, -100 = all killed)). Details: 10 µM unless noted.

Compound	growth
CCCCCCC(C)(O)c1ccccc1 (stereo not drawn)	94.6%
CCOC(=O)CNP(=O)(OC[C@@H](Cc1ccccc1)NC(=O)c1cc2ccccc2s1)Oc1ccccc1 (stereo partly drawn)	79.4%
O=C(CSc1ccc2nnc(-c3cccc(F)c3)n2n1)Nc1ccc2c(c1)OCO2	78.9%
